# Compound activity (PubChem)
# An excerpt weighted towards active compounds, which were near 3% of everything screened.
# pPAFAH FP inh: pPAFAH (human) enzyme inhibition; Q13093; recombinant pPAFAH, FP-rhodamine probe fluorescence polarization; inhibition, % at 3.39 µM; 330,000 compounds, 1.5% hits; AID 463082;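 active means inhibition above the mean inhibition across the screen plus 3 SD, cut at about 25% in these data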;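 further: inhibitors block binding of the rhodamine activity-based probe so polarization drops; 0% = enzyme with DMSO and 100% = wells lacking pPAFAH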
# PAFAH1B2 inh: blocks human PAF acetylhydrolase 1b catalytic subunit 2. P68402. recombinant PAFAH1B2, FP-rhodamine activity probe, fluorescence polarization. inhibition, % at 3.39 µM. 340,000 compounds, 1.2% hits. AID 492953;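 active means inhibition above the mean of all tested compounds plus 3 SD, cut at about 24% in these data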;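 further: 0% = enzyme with DMSO and 100% = wells lacking PAFAH1B2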
# PAFAH2 FP inh: PAFAH2 (human) inhibition; 340,000 compounds, 0.99% hits; Q99487; AID 492956; inhibition, % at 3.39 µM; recombinant PAFAH2, FP-rhodamine activity probe, fluorescence polarization;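 active means inhibition above the mean over all tested compounds plus 3 SD, cut at about 30% in these data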;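 further: inhibitors block probe labeling of enzyme so polarization drops; 0% = enzyme with DMSO and 100% = wells lacking PAFAH2 protein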
# CTSL1 counter: blocks F. hepatica cathepsin L1 in PFM18AAP counter-screen. recombinant F. hepatica cathepsin L1, Z-Leu-Arg-MCA fluorescence. inhibition, % at 5.96 µM. 300,000 compounds, 0.49% hits. AID 1906;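 active means inhibition above the mean of all tested compounds plus 3 SD, set per screening campaign, cut at about 17% in these data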;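 further: 0% = plate median of test compound wells and 100% = 1 µM Z-Phe-Ala-diazomethylketone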
# PAFAH1B3 FP inh: PAFAH1B3 (human) inhibition | inhibition, % at 3.39 µM | Q15102 | 340,000 compounds, 0.28% hits | recombinant PAFAH1B3, FP-rhodamine probe, fluorescence polarization;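 active means inhibition above the screen-wide average of all tested compounds plus 3 SD, cut at about 25% in these data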;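 further: 0% = enzyme with DMSO only and 100% = wells lacking PAFAH1B3 protein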
# PP5 inh: PP5 (human) phosphatase inhibition | AID 1987 | inhibition, % at 6.7 µM | 320,000 compounds, 0.18% hits | purified PP5c, OMFP substrate fluorescence | P53041;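 active means inhibition above the campaign's mean inhibition across all tested compounds plus 3 SD, cut at about 9.5% in these data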;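 further: 0% = DMSO only and 100% = 100 µM cantharidin control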
# Target sequence (P53041 whole entry, looked up): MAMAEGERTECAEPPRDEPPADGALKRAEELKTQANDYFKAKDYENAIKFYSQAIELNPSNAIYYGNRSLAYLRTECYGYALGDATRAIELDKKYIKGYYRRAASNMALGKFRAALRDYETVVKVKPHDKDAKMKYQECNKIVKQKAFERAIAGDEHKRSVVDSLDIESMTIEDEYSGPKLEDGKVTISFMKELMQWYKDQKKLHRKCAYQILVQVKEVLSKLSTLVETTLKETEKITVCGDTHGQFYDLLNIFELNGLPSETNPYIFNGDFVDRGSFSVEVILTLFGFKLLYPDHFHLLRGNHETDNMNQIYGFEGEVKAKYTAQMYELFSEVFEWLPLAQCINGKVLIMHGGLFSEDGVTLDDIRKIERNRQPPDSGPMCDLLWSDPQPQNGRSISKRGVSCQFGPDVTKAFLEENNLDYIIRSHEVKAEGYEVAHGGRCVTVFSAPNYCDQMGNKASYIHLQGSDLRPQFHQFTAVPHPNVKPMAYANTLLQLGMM
# Active calls of the source: *; · = no result given.
SMILES,pPAFAH FP inh,PAFAH1B2 inh,PAFAH2 FP inh,CTSL1 counter,PAFAH1B3 FP inh,PP5 inh
CCOC(=O)c1c(-c2ccc(F)cc2)csc1NC(=O)C1CC=CCC1C(=O)O (configuration not stated),-6,7,10,0,5,3
O=C(C[n+]1ccccc1)N/N=C/c1ccc(Br)cc1,1,-1,0,·,13,1
O=S(=O)(c1cccc2nsnc12)N1CCCCC1,1,0,-1,-3,0,2
CCCc1cc(=O)n2[nH]c(C)nc2n1,-6,-2,1,3,5,2
O=C(c1cc(F)ccc1F)C1CCCN(C(=O)c2ccc3nccnc3c2)C1 (configuration not stated),8,-2,6,4,5,-1
CC(NS(=O)(=O)c1ccccc1)C(c1cccs1)N1CCOCC1 (configuration not stated),0,7,0,79*,0,-1
CSCCC(NC(=O)c1ccc(Cl)cc1Cl)C(=O)NCC(c1cccs1)N(C)C (configuration not stated),·,1,4,·,4,·
O=C(CCSc1ccc(Cl)cc1)N1CCCCCC1,6,66*,8,-1,2,-1
COC(=O)[C@H](Cc1ccccc1)NC(=O)Cn1ccc(NC(=O)OCc2ccccc2)nc1=O,0,6,0,·,7,0
CCCN1Cc2cccc(C(=O)NCc3cccs3)c2C1=O,-4,3,4,18*,4,2
COc1ccc(-c2oc(NC(=O)CCl)c(C#N)c2-c2ccc(OC)cc2)cc1,21,5,15,61*,5,2
O=C(CN1C(=O)c2ccccc2C1=O)N1CCN(c2ccccc2)CC1,0,0,7,1,5,2
O=C(NCCC1=CCCCC1)C1CCCN(S(=O)(=O)c2ccccc2)C1 (configuration not stated),9,27*,4,-2,4,-1
COc1cc(/C=C2\SC(=Nc3ccccc3)N(CCc3c[nH]c4ccccc34)C2=O)ccc1OC(C)C(=O)O (configuration not stated),18,-4,0,4,0,1
O=C(CSc1nnnn1-c1ccccc1)CSc1nnnn1-c1ccccc1,16,4,-3,22*,5,1
CC(C(=O)N1CCN(Cc2ccc3c(c2)OCO3)CC1)c1ccc([N+](=O)[O-])cc1 (configuration not stated),-1,0,3,18*,3,2
CCN(CC)CCC=C(c1cccs1)c1cccs1,·,0,0,·,4,·
CC1=C(CC(=O)c2ccc(Cl)cc2)C(=O)c2ccccc2C1=O,28*,6,2,0,8,2
Nc1ccc(N2CCN(C(=O)c3cccs3)CC2)cc1,32*,1,8,-4,4,4
O=C(C(c1ccccc1)c1ccccc1)N1CCN(Cc2ccc(Br)cc2)CC1,-1,24*,-4,-2,4,2
Cn1c(SCC(=O)Nc2ccc3c(c2)n(C)c(=O)n3C)nnc1-c1ccncc1,-2,1,-10,-3,-1,2
O=C(COC(=O)C1=COCCO1)Nc1ccc(Cl)cn1,7,2,27,·,3,·
CC1SC2(NC1=O)C1CC3CC(C1)CC2C3 (configuration not stated),1,28*,1,0,0,2
CN(C1(C)CCS(=O)(=O)C1)S(=O)(=O)c1ccc2ccccc2c1 (configuration not stated),3,-1,7,-1,6,0
CCC(=O)Nc1ccc(C(=O)OCC(=O)c2ccc(C)c([N+](=O)[O-])c2)cc1,5,-3,13,-3,11,2
SMILES,pPAFAH FP inh,PAFAH1B2 inh,PAFAH2 FP inh,CTSL1 counter,PAFAH1B3 FP inh,PP5 inh
CCn1ncc(Br)c1C(=O)Nc1ccc(C(C)C)cc1,-3,0,4,3,-15,1
Cc1noc(C)c1CSCC(=O)N(C)CC(=O)Nc1ccccc1C(F)(F)F,1,4,0,·,3,1
CN(C(=O)c1ccc(Br)o1)C1CCCCC1,1,7,-4,-2,-4,2
O=C(NNS(=O)(=O)c1ccccc1)c1ccccc1-n1cccc1,-5,3,9,-2,5,2
Cc1cc(NC(=O)COC(=O)CSCc2ccc(Cl)c(Cl)c2)no1,31*,-1,7,-24,5,3
O=C(COC(=O)c1c(Cl)cccc1Cl)NCc1cccs1,4,6,-1,·,2,·
Cc1ccc(CNC(=O)N[C@@H](Cc2ccccc2)C(=O)O)cc1,1,26*,0,4,2,-5
CCN(CC)S(=O)(=O)c1ccc(/C=C/C(=O)OCC(=O)NCc2ccco2)cc1,30*,9,75*,·,-6,·
Cc1ccc(-n2c(C)nnc2SCC(=O)NC2CCCC2)cc1,7,4,-3,-1,2,-2
CC(C)CNC(=O)CN1c2cccc3cccc(c23)S1(=O)=O,2,3,-7,-2,4,3
Cc1nc(C)c(C(=O)OCC(=O)Nc2ccccc2)s1,26*,-1,95*,·,13,-2
C=CCn1c(SCC(=O)c2cccs2)nc2sc(C)cc2c1=O,25*,0,1,3,4,0
N#Cc1c(-c2ccccc2)nc(SCC(=O)N2c3ccccc3Sc3ccccc32)[nH]c1=O,3,24*,-13,5,-9,3
CN(Cc1ccccc1)C(=O)c1[nH]cnc1C(=O)Nc1cccc(Cl)c1,5,7,-8,·,2,1
Cc1ccc(NC(=S)NNC(=O)c2cccc([N+](=O)[O-])c2)cc1Cl,21,25*,19,1,2,3
C=C1C[C@@]23CCC4[C@@](C)(CCC[C@@]4(C)C(=O)O)C2CC[C@]1(O)C3 (some centres not stated),3,-3,9,·,5,0
Cc1ccc(CSc2nc3c(c(=O)[nH]2)CCC3)cc1,8,25*,2,0,10,5
O=C(CCOc1ccccc1)N1CCN(c2ccc(O)cc2)CC1,31*,2,12,-2,3,1
CCC1c2ccccc2C(=O)C1C(N)=O (configuration not stated),·,3,1,·,2,·
CC1(C)CC(NC(=O)c2cc(Cl)ccc2Cl)CC(C)(C)N1,3,-1,2,14,1,5
CCN(CC)S(=O)(=O)c1ccc(NC(=O)COC(=O)c2ccc(NC(=O)CC#N)cc2)cc1,26*,-8,-7,-9,6,3
